Data reported in PubChem BioAssay.
Active and inactive are the calls of the source.

Columns and labels:
[1] = tested on: PRMT1 (protein arginine N-methyltransferase 1); experiment: PRMT1 binders on small-molecule microarrays, primary screen, biochemical, small-molecule microarray, 635 nm fluorescence (AID 1088); details: small-molecule microarray binding, higher = more signal;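 note: binding of Prmt1 protein to compounds spotted on small-molecule microarray slides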
[2] = yeast growth modulation, basal conditions, primary screen, YJM789 clinical isolate, OD600, 24 h (AID 1089);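 note: growth of clinical yeast isolate S. cerevisiae YJM 789 seeded 1000 cells per well; test concentration not given here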; details: S. cerevisiae YJM789 growth, higher = more signal, called active from +8 up or from −8 down
[3] = fission yeast growth modulation, primary screen, strain 972, OD600, 24 h, no modulator (AID 1090);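 note: basal condition with compound alone and no growth modifier present; test concentration not given here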; details: S. pombe 972 growth, higher = more signal, called active from +8 up or from −8 down
[4] = S. cerevisiae growth modulation with rapamycin, primary screen, strain BY4716, OD600, 96 h (AID 1091); details: higher = more signal, called active from +8 up or from −8 down; note: test concentration not given here
[5] = biological target: Torsin-1A-interacting protein 2 (Homo sapiens) (UniProt Q8NFQ8); experiment: LULL1 binders on small-molecule microarray, primary screen, cell lysate, human LULL1 lysate, 635/667 nm fluorescence (AID 1092); details: hLULL1 lysate binding, 635 nm fluorescence, higher = more signal;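 note: probe is lysate of COS7 cells overexpressing human LULL1; score merges per-feature 667 nm fluorescence with signal-to-noise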
[6] = E. coli growth modulation, two-sided OD650, primary screen, E. coli filamentation project, strain DRC41, 24 h (AID 1093); details: OD650, 24 h, higher = more signal, called active from +8 up or from −8 down;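 note: MC1000 strain lacking acrAB efflux and sulA so SOS filamentation is blocked; test concentration not given here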
[7] = small-molecule microarray binders of probe aLefty2, primary screen, biochemical, biotinylated probe, 635/667 nm fluorescence (AID 1094); details: higher = more signal;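 note: score merges spot fluorescence near 667 nm with spot signal-to-noise ratio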
[8] = tested on: Noggin (protein binding on small-molecule microarray); experiment: Noggin binders on small-molecule microarray, primary screen, biochemical, 635/667 nm fluorescence (AID 1095); details: 635 nm fluorescence, higher = more signal;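 note: score merges 667 nm feature fluorescence with signal to noise over triplicate slides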
[9] = biological target: Neurogenic locus notch homolog protein 3 (Homo sapiens) (UniProt Q9UM47); experiment: NOTCH3 binders on small-molecule microarray, primary screen, biochemical, 635/667 nm fluorescence (AID 1096); details: NOTCH3 binding, 635 nm fluorescence, higher = more signal
[10] = small-molecule microarray binders of probe aEGFR, primary screen, biochemical, biotinylated probe, 635/667 nm fluorescence (AID 1097); details: higher = more signal;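 note: probe is a biotinylated anti-EGFR antibody binding compounds printed on slides; score combines fluorescence near 667 nm and signal to noise of each spot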
[11] = tested on: Plasmodium falciparum Sir2 (PF13_0152, Sir2A); experiment: pfSir2 binders on small-molecule microarrays, primary screen, biochemical, small-molecule microarray, 635 nm fluorescence (AID 1098); details: small-molecule microarray binding, fluorescence 635 nm; higher = more signal;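 note: score merges spot fluorescence intensity with its signal-to-noise ratio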
[12] = small-molecule microarray binders of probe aDKK1, primary screen, biochemical, biotinylated probe, 635/667 nm fluorescence (AID 1099); details: higher = more signal;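 note: score merges 667nm spot fluorescence with signal to noise across triplicate slides; reference of the scale not given here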
[13] = small-molecule microarray binders of probe aCHRDL2, primary screen, biochemical, biotinylated probe, 635/667 nm fluorescence (AID 1100); details: higher = more signal
[14] = splicing luciferase reporter signal modulators, primary screen, spliceosome inhibition project, cell-based, HEK293, splice +/- reporter (AID 1101); details: luminescence, 24 h, higher = more signal, called active from +8 up or from −8 down;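 note: HEK293 cells carrying a splicing-competent luciferase reporter gene; test concentration not given here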
[15] = biological target: Fibroblast growth factor 10 (Homo sapiens) (UniProt O15520); experiment: FGF10 binders on small-molecule microarrays, primary screen, biochemical, small-molecule microarray, 635 nm fluorescence (AID 1102); details: FGF10 binding, fluorescence 635 nm, higher = more signal
[16] = tested on: glycogen synthase kinase-3 (GSK3A per assay name; protocol says GSK3B); experiment: GSK3 binders on small-molecule microarrays, primary screen, biochemical, small-molecule microarray, 635 nm fluorescence, GSK3A (AID 1103); details: small-molecule microarray binding, fluorescence 635 nm; higher = more signal; note: the record names both GSK3A and GSK3B
[17] = biological target: Epidermal growth factor receptor (Homo sapiens) (UniProt P00533); experiment: EGFR binders on small-molecule microarrays, primary screen, biochemical, small-molecule microarray, 635 nm fluorescence (AID 1104); details: EGFR binding, higher = more signal;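 note: score merges 667 nm emission intensity with spot signal to noise over triplicate slides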
[18] = biological target: Follistatin-related protein 3 (Homo sapiens) (UniProt O95633); experiment: FSTL3 binders on small-molecule microarrays, primary screen, biochemical, small-molecule microarray, 635 nm fluorescence (AID 1105); details: FSTL3 binding, higher = more signal;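 note: score merges emission near 667 nm and signal to noise per printed spot across three slides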
[19] = biological target: Dickkopf-related protein 1 (Homo sapiens) (UniProt O94907); experiment: DKK1 binders on small-molecule microarrays, primary screen, biochemical, small-molecule microarray, 635 nm fluorescence scan (AID 1106); details: DKK1 binding, higher = more signal;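 note: score merges emission near 667 nm with signal to noise over three replicate slides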
[20] = tested on: Inhibin beta A chain (activin A); experiment: INHBA (activin A) binders on microarrays, primary screen, biochemical, small-molecule microarray, 635 nm fluorescence scan (AID 1107); details: small-molecule microarray binding, higher = more signal;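 note: mouse activin A protein probed at 4.33 µg/mL on printed slides; score merges bound-protein fluorescence near 667 nm with spot signal-to-noise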

Chain of Torsin-1A-interacting protein 2 (Homo sapiens) (Q8NFQ8 whole entry, looked up): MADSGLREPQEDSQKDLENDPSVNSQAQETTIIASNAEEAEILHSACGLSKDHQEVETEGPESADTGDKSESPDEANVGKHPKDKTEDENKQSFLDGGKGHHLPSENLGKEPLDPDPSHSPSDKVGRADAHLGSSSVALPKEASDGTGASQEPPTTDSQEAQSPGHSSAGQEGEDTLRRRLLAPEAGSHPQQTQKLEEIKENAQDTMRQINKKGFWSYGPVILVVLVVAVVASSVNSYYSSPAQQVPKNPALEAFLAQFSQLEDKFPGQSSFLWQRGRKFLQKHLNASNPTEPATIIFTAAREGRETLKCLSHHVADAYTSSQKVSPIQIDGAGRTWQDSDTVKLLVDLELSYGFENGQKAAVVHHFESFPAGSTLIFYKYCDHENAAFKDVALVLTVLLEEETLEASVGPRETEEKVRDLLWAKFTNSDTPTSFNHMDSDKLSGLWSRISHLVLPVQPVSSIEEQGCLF
Chain of Neurogenic locus notch homolog protein 3 (Homo sapiens) (Q9UM47 whole entry, looked up): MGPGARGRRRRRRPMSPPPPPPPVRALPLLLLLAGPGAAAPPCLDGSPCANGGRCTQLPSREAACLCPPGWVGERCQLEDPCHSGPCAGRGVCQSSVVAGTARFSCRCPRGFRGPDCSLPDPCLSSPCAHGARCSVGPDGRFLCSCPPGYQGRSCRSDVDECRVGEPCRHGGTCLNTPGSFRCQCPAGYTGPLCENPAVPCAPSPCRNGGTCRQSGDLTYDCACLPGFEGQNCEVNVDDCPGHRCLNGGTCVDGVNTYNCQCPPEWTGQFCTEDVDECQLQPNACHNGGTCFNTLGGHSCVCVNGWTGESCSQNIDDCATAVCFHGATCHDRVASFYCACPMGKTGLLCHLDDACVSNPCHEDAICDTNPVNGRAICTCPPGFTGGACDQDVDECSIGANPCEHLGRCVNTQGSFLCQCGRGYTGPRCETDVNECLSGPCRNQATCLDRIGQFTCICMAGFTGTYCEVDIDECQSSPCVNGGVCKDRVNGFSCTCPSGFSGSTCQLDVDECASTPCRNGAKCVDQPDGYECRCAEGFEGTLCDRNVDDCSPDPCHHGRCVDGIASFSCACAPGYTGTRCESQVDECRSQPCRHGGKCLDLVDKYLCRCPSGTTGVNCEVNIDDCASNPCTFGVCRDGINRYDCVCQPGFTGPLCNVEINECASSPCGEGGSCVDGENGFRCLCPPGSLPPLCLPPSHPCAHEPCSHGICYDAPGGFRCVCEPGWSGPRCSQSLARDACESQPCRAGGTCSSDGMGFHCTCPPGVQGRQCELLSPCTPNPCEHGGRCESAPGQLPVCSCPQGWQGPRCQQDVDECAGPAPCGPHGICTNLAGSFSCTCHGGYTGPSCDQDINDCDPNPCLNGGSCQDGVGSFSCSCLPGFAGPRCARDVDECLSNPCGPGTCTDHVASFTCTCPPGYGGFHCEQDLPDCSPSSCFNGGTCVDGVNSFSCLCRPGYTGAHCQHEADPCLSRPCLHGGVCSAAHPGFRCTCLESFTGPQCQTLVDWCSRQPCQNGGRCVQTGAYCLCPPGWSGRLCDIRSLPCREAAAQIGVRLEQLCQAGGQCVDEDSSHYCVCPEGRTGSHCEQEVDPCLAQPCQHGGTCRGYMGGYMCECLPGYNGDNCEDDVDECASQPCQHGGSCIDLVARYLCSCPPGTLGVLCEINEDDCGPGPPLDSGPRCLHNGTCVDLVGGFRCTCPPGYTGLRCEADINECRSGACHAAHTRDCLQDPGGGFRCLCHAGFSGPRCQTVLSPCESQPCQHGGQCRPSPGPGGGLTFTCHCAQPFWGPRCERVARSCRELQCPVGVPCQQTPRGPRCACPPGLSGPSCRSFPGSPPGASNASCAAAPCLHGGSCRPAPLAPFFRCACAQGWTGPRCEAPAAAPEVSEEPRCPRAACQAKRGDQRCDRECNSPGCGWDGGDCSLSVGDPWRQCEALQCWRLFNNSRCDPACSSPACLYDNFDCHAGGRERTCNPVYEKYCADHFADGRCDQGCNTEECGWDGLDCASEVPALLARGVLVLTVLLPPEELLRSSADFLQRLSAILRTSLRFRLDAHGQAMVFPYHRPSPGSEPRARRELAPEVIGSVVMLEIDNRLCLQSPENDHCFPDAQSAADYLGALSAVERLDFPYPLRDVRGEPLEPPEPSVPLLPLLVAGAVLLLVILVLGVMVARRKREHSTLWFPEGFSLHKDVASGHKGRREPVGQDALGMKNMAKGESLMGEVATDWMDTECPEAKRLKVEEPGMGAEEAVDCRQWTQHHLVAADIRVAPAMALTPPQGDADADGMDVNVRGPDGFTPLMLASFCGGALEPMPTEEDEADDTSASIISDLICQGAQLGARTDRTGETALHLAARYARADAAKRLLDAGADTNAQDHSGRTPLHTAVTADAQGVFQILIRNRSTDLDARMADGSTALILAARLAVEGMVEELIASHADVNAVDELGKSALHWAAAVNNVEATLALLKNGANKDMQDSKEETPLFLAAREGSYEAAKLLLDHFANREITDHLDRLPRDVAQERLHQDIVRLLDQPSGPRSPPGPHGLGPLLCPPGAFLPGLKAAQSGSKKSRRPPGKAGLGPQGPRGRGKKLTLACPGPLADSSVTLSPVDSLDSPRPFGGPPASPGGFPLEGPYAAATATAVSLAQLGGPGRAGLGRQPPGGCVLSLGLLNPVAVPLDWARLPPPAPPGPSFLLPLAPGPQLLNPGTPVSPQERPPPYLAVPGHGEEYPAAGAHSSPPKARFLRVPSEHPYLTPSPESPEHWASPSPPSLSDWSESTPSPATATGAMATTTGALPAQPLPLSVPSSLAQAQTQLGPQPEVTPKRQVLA
Chain of Epidermal growth factor receptor (Homo sapiens) (P00533 whole entry, looked up): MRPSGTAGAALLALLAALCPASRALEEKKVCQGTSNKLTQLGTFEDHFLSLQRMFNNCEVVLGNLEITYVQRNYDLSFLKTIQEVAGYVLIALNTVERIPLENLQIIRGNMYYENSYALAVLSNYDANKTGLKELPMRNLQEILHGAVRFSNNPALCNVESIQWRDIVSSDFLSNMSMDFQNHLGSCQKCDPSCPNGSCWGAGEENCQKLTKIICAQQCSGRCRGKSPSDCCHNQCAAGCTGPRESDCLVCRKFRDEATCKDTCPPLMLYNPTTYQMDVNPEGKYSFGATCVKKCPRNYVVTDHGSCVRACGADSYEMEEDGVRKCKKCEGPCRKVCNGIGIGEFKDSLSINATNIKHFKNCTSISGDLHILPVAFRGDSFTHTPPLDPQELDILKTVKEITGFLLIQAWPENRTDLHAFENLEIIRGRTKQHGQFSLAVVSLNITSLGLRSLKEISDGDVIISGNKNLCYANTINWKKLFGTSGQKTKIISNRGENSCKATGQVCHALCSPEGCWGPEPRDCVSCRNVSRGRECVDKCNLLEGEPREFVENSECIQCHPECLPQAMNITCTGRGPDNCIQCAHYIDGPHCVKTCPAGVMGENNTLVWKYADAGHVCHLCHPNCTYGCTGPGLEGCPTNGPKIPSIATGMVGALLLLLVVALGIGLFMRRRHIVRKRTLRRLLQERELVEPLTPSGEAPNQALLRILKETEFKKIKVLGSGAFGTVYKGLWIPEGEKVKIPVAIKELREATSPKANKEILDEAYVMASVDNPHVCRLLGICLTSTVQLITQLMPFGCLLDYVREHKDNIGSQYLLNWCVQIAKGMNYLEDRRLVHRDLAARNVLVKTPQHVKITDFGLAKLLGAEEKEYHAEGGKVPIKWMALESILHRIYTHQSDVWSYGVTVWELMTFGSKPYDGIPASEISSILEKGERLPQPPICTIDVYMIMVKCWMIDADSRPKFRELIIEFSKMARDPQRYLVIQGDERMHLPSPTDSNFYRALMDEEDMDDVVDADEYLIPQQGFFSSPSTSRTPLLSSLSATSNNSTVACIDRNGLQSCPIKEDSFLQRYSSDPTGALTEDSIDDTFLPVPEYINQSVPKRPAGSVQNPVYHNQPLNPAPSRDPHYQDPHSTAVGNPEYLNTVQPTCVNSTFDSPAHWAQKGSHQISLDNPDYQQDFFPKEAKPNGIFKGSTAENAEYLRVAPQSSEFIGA
Chain of Dickkopf-related protein 1 (Homo sapiens) (O94907 whole entry, looked up): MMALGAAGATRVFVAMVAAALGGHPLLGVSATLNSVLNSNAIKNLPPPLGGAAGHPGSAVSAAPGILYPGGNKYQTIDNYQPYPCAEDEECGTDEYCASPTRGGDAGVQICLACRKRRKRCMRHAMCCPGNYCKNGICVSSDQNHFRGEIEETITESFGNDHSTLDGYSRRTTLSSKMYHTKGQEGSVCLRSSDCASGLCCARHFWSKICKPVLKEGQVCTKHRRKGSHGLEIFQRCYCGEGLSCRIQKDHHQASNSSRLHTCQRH
Chain of Follistatin-related protein 3 (Homo sapiens) (O95633 whole entry, looked up): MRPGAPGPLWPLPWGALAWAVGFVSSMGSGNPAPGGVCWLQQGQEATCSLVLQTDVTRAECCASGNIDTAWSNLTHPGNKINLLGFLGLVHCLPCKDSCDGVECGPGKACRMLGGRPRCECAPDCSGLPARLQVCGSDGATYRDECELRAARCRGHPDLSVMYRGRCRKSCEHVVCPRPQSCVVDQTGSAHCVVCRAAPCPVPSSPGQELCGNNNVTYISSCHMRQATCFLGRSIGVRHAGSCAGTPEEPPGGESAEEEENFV
Chain of Fibroblast growth factor 10 (Homo sapiens) (O15520 whole entry, looked up): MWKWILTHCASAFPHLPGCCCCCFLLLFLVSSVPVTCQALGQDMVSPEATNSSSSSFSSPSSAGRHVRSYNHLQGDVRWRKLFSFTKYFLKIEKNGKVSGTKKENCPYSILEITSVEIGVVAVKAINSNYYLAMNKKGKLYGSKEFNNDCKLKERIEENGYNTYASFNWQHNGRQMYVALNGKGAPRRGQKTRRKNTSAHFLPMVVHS

Row | Structure (SMILES) | composite z-score [1] | z-score [2] | z-score [3] | z-score [4] | composite z-score [5] | z-score [6] | composite z-score [7] | composite z-score [8] | composite z-score [9] | composite z-score [10] | composite z-score [11] | composite z-score [12] | composite z-score [13] | z-score [14] | composite z-score [15] | composite z-score [16] | composite z-score [17] | composite z-score [18] | composite z-score [19] | composite z-score [20]
1 | COc1ccccc1CN1C(=O)c2ccccc2[C@](Cc2ccccc2I)(C(=O)NC2CC2)[C@@H]1c1ccc(CO)cc1 | 1.54 | -0.357 (inactive) | 0.642 (inactive) | 2.01 (inactive) | 3.3 | 0.199 (inactive) | -0.117 | 1.1 | 1.06 | -0.0897 | 1.58 | -0.617 | 0.042 | 0.0417 (inactive) | 1.23 | 1.33 | 0.385 | 1.29 | 0.974 | 0.154
2 | CCCCCCC#C[Si](O[C@H](c1ccccc1)c1cn([C@H](C)c2ccccc2)nn1)(C(C)C)C(C)C | 0.789 | -0.285 (inactive) | 0.994 (inactive) | -0.0401 (inactive) | 0.828 | 1.33 (inactive) | -0.211 | 0.476 | 0.579 | -0.099 | 0.693 | -0.167 | -0.365 | -0.209 (inactive) | 0.547 | 0.565 | 0.483 | 0.841 | 1.25 | 0.327
3 | COCCOC(=O)N1C(=O)[C@@]2(c3cc(C#CCCO)ccc31)[C@H](c1ccc(O)cc1)N1[C@H](c3ccccc3)[C@H](c3ccccc3)OC(=O)[C@H]1[C@@H]2C(=O)N1CCCCCCC1 | 1.54 | 0.616 (inactive) | 0.948 (inactive) | 0.563 (inactive) | 2.86 | -0.16 (inactive) | 0.947 | 1.29 | 0.991 | 0.335 | 1.4 | 1.51 | 0.885 | 0.242 (inactive) | 1.13 | 1.26 | 0.483 | 1.39 | 0.771 | 1.59
4 | Cc1ccc(F)cc1S(=O)(=O)N[C@@H]1CCN(Cc2ccc(C(F)(F)F)cc2)C1 | 1.14 | -1.27 (inactive) | -20.3 (active) | -1.1 (inactive) | 1.08 | -4.8 (inactive) | -0.227 | 0.412 | -0.145 | -0.218 | -0.245 | 0.735 | -0.565 | 0.169 (inactive) | -0.425 | -1.41 | -0.444 | -0.769 | 0.0494 | -0.127
5 | O=C(NCCN1CCOCC1)[C@@H]1c2ccccc2C(=O)N(Cc2cc(F)cc(C(F)(F)F)c2)[C@H]1c1ccc(CO)cc1 | 1.54 | -0.718 (inactive) | -0.447 (inactive) | -0.405 (inactive) | 3.05 | -0.356 (inactive) | -0.22 | 0.935 | 0.58 | -0.149 | 1.07 | -0.469 | 0.776 | 0.284 (inactive) | 0.07 | -0.202 | -0.651 | -0.217 | -1.14 | -0.333
6 | CC1CC/C=C\[C@H]2OC34C=CCN(c5ccc6ccccc6c5)C(=O)[C@H]3N(CCCCCO)C(=O)[C@@H]4C2C(=O)O1 (stereo not given in full) | -0.712 | 0.231 (inactive) | 0.0271 (inactive) | -0.32 (inactive) | -1.87 | -0.603 (inactive) | 0.182 | -1.21 | -0.7 | -0.233 | 0.207 | 0.207 | 0.62 | 0.375 (inactive) | -1.34 | -1.25 | 0.0445 | -0.213 | -1.58 | -0.522
7 | Cc1ccc(S[C@]2(C(=O)NCC(C)C)CC(=O)N(Cc3ccccc3)[C@@H]2c2ccc(CO)cc2)cc1 | 0.744 | -1.14 (inactive) | -1.14 (inactive) | -0.256 (inactive) | 1.86 | -0.579 (inactive) | 0.189 | -0.779 | -0.331 | -0.236 | 0.959 | -0.0941 | 1.09 | 0.00364 (inactive) | -0.514 | -0.919 | -1.14 | -0.979 | -1.06 | -0.417
8 | Cc1ccc([C@H]2C(C(=O)O)=C[C@@H](C(C)C)N2S(=O)(=O)c2ccc(C)cc2)cc1 | 0.425 | -0.763 (inactive) | 0.0459 (inactive) | -0.128 (inactive) | 3.51 | -0.678 (inactive) | -0.0598 | -0.0681 | 0.412 | -0.0457 | 0.853 | 0.309 | 0.68 | -0.349 (inactive) | 0.265 | 0.914 | -0.206 | -0.103 | -0.329 | 0.479
9 | NC(=O)NCC#Cc1ccc2c(c1)[C@]1(C(=O)N2)[C@H](c2ccc(O)cc2)N2[C@H](c3ccccc3)[C@H](c3ccccc3)OC(=O)[C@H]2[C@@H]1C(=O)N1CCN(c2ncccn2)CC1 | 1.01 | 0.113 (inactive) | -0.923 (inactive) | 1.6 (inactive) | 1.45 | 1.1 (inactive) | 0.28 | -0.228 | -0.334 | 0.0193 | 0.681 | 0.337 | 0.372 | -0.0492 (inactive) | 0.602 | -0.398 | -0.232 | -0.483 | -0.122 | 0.862
10 | CO[C@H]1O[C@H](CO)[C@@H](OC(=O)Nc2ccc3c(c2)OCO3)[C@H](OC(=O)Nc2ccc3c(c2)OCO3)[C@H]1OC(=O)Nc1ccc2c(c1)OCO2 | 1.54 | 1.68 (inactive) | 0.861 (inactive) | 3.19 (inactive) | 3.5 | 0.922 (inactive) | 0.151 | 0.816 | 1.03 | -0.0455 | 1.49 | -0.0124 | 0.392 | -0.295 (inactive) | 1.24 | 1.33 | 0.258 | 0.878 | 0.101 | 1.14
